Measured values from PubChem BioAssay (EPA / NIEHS).
The source made the active and inactive calls. Rule for the calls: active = hit-call score of the fitted dose curve at least 0.9, where 1 is the maximum; inactive = score below 0.9.

What follows are compounds tested on Interferon-gamma inducible Protein 10 (IP10), CXCL10 (gene 3627) (assay: BSK_KF3CT_IP10: BioMAP Diversity Plus: KF3CT Assay for Interferon-gamma inducible Protein 10 (IP10) Biomarker Activity (AID 2283068)). Details: primary human keratinocytes with fibroblasts; actives raise or lower the signal.
Description: BSK_KF3CT is a cell-based, multiplexed-readout assay that uses keratinocytes and foreskin fibroblasts, a human skin primary cell co-culture, with measurements taken at 24 hours after chemical dosing in a 96-well plate.BSK_KF3CT_IP10 is an assay component measured in the BSK_KF3CT assay. It measures IP-10 antibody related to regulation of gene expression using ELISA technology.Data from the assay component BSK_KF3CT_IP10 was analyzed into 1 assay endpoint. This assay endpoint, BSK_KF3CT_IP10, was analyzed with bidirectional fitting relative to DMSO as the negative control and baseline of activity. Using a type of binding reporter, gain or loss-of-signal activity can be used to understand changes in the signaling as they relate to the gene CXCL10. Furthermore, this assay endpoint can be referred to as a primary readout, because this assay has produced multiple assay endpoints where this one serves a signaling function. To generalize the intended target to other relatable targets, this assay endpoint is annotated to the cytokine intended target family, where the subfamily is chemotactic factor.
The levels of cell surface (or secreted, indicated by the prefix "s") biomarker endpoints were measured by ELISA. Overt cytotoxicity to cells in confluent adherent cultures (all systems other than the BT system) was assessed by measuring total protein levels using sulforhodamine B (SRB) staining in parallel cultures at the time of biomarker measurements, indicated as SRB endpoints. For proliferation assays for adherent cell types, individual cell types are cultured at sub-confluence and relative cell numbers quantified by SRB staining at time points optimized for each system (48 h: 3C and CASM3C systems; 72 h: BT and HDF3CGF systems; 96 h: SAg system). SRB was performed by staining cells with 0.1% SRB after fixation with 10% TCA and reading wells at 560 nm.Viability and proliferation of PBMC (T cells) was quantified by Alamar Blue reduction for the SAg and BT systems. For PBMC viability (referred to as PBMC Cytotoxicity within the assay endpoint names), cells were plated (75,000/well in a 96-well plate) and then chemical samples added for 1 h before addition of activators, SEB and TSST-1 (20 ng/mL final concentration each). Cells were incubated for 90 h. Then, Alamar Blue (20 uL/well) (Invitrogen, Cat DAL1100) was added for 6 h, and the plates were read with a fluorescence microplate reader at 546/580 nm (excitation/emission). For PBMC proliferation, cells were plated and activated as above but incubated for only 16 h prior to addition of Alamar Blue. Plates were read after 6 h.

| Structure (SMILES) | AC50 | outcome |
| --- | --- | --- |
| CC(C)O.CC(C)O.OCCN(CCO)CCO.OCCN(CCO)CCO.[Ti] | 33.7 µM (active) | – |
| CCOP(=S)(OCC)OP(=S)(OCC)OCC | – | inactive |
| C[C@]12CC[C@@H](O)C[C@@H]1CC[C@@H]1[C@@H]2CC[C@]2(C)C(=O)CC[C@@H]12 | – | inactive |
| O=[N+]([O-])c1cccc2ccccc12 | – | inactive |
| Oc1cccc(-c2ccccc2)c1 | – | inactive |
| CC(C)=CC1C(C(=O)OCc2cccc(Oc3ccccc3)c2)C1(C)C (stereo not given) | – | inactive |
| [Cl][Sn]([c]1ccccc1)([c]1ccccc1)[c]1ccccc1 | 0.14 µM (active) | – |
| O=C(O)C1(c2ccc3c(c2)OC[C@H](Cc2ccc(-c4ccccc4)cc2)[C@H]3O)CCCC1 | 9.87 µM (active) | – |
| Cc1cc(Cl)ccc1N | – | inactive |
| Cc1ccc2nc3sc(=O)sc3nc2c1 | – | inactive |
| O=C(CCl)NCO | – | inactive |
| CCCCCCCCCCCCc1cccc(S(=O)(=O)O)c1 | 16.5 µM (active) | – |
| C=CC(Cl)CCl (stereo not given) | – | inactive |
| CC(C)(C)c1cc([N+](=O)[O-])cc(C(C)(C)C)c1O | 0.0652 µM (active) | – |
| CN(C)C(=S)S | – | inactive |
| O=C(Cc1ccccc1)OCCc1ccccc1 | – | inactive |
| OCCCCO | – | inactive |
| CCOC(=O)CC(=O)CCl | – | inactive |
| CCCCCCCCCCCCN(C)C | – | inactive |
| O=[N+]([O-])c1ccc(Nc2ccccc2)cc1 | – | inactive |

| Structure (SMILES) | AC50 | outcome |
| --- | --- | --- |
| O=C(N[C@H]1CN2CCC1CC2)c1ccc2c(c1)OCCO2 | – | inactive |
| Oc1ccc(Cc2ccc(O)cc2)cc1 | – | inactive |
| Cc1ccccc1OP(=O)(Oc1ccccc1C)Oc1ccccc1C | 14.7 µM (active) | – |
| Cc1cc(C(C)(C)c2ccc(O)c(C)c2)ccc1O | – | inactive |
| CCOP(=S)(OCC)SCS(=O)(=O)C(C)(C)C | – | inactive |
| Cc1c([N+](=O)[O-])c(C)c([N+](=O)[O-])c(C(C)(C)C)c1[N+](=O)[O-] | 32.4 µM (active) | – |
| O=c1oc2ccccc2c(O)c1C(CC(O)c1ccc(-c2ccc(Br)cc2)cc1)c1ccccc1 (stereo not given) | 8.62 µM (active) | – |
| OC(Cc1ccccc1Cl)(Cn1cncn1)C1(Cl)CC1 (stereo not given) | – | inactive |
| CC(C)N(C(=O)CCl)c1ccccc1 | 20 µM (active) | – |
| N#CCCC(Br)(C#N)CBr (stereo not given) | 33.1 µM (active) | – |
| CCOC(=O)C(SP(=S)(OC)OC)c1ccccc1 (stereo not given) | – | inactive |
| c1ccc(-c2cccc(-c3ccccc3)c2)cc1 | – | inactive |
| Clc1cccc(Cl)c1Cl | – | inactive |
| O=S(=O)(C(Cl)(Cl)Cl)C(Cl)(Cl)Cl | 2.99 µM (active) | – |
| CCOP(=O)(OCC)OC(=CCl)c1ccc(Cl)cc1Cl | 32.8 µM (active) | – |
| CCC(C)(C#N)N=NC(C)(C#N)CC (stereo not given) | – | inactive |
| CC1(C)[C@H](C(=O)O[C@H](C#N)c2cccc(Oc3ccccc3)c2)[C@@H]1/C=C(\Cl)C(F)(F)F | – | inactive |
| NC(=O)CCl | – | inactive |
| OCCN(CCO)CCO | – | inactive |
| Cc1cccc(OP(=O)(Oc2cccc(C)c2)Oc2cccc(C)c2)c1 | – | inactive |
